From PubChem BioAssay AID1851 (National Center for Advancing Translational Sciences (NCATS), 2009) come the findings set out here.

Where “and” joins values, the source holds several entries; their conditions need not be identical. Equal entries are not always repeated. Among all 16,000 compounds or so, about 4,000 (25%) were called active. Not shown: some 26% with an inconclusive outcome. Not all results are given here. A number with no mark means an inactive call. Calls follow the shape of the dose curve; as a rule, active = well fitted curve in the direction sought with a large enough effect; inconclusive = small, poorly fitted or top-dose-only effect, or effect the other way; inactive = no such curve, though single readings can be large or run the other way.

What is called AC50 is the concentration at which the activity in the assay is half-maximal.
% is scaled to controls: 0 for no effect and ±100 for the full control effect.

For this experiment, the target named is Cytochrome P450 2C9 (Homo sapiens) (UniProt P11712). Nature of the experiment: Cytochrome panel assay with activity outcomes. Particulars: recombinant CYP, pro-luciferin dealkylation, luminescence, p450-cyp2c9; series mostly up to 57.1 µM; activity, negative = inhibition: at the top concentration.
Cytochrome P450 2C9 (Homo sapiens), sequence (P11712 whole entry, looked up): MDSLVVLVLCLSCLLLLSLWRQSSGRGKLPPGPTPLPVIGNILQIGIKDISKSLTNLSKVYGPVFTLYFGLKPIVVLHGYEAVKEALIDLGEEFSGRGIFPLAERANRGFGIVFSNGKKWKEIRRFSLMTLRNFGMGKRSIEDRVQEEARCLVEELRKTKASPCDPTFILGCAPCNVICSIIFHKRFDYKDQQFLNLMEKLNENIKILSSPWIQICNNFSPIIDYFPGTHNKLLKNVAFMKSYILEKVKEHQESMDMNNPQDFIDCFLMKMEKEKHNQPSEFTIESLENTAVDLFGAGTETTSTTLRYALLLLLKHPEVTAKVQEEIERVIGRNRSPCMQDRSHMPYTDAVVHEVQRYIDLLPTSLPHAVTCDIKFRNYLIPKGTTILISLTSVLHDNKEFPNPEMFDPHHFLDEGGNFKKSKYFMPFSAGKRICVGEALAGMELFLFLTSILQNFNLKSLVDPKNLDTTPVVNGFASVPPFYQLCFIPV
With `CCc1cc2c(nc1CC)CCN(CC/C(C)=N/OC[C@@H](O)[C@@H]1O[C@@H]3OC(C)(C)O[C@@H]3[C@H]1O)C2`, the activity, negative = inhibition is -13.5% [at 11.4 µM]. Still for that read-out and setting: the same measure for `Cc1cccc(CNc2cc(-c3ccc(C(=O)N(C)C)cc3)ncn2)c1`: 5.16% [at 2.29 µM].

With `O=C(SCc1cccc2ccccc12)c1ccc(Cl)cc1`, the “activity, negative = inhibition” value is -1.66% [at 11.4 µM].

As to `Cc1ccc(C(=O)NCc2ccc(N3CCN(C(=O)OC(C)(C)C)CC3)cc2)cc1`, the “activity, negative = inhibition” value was -18.2%. On to `Cc1cc(C)c(S(C)(=O)=O)c(Oc2ccc(C(C)(C)C)cc2)n1`, for which the AC50 is 7.08 µM (active).

On to `O=C(c1cccc(F)c1)N1CCC2(CCN(Cc3nccs3)CC2)CC1`, for which the AC50 is 15.8 µM (active).

On to `O=C1C2=C(Nc3cc([N+](=O)[O-])ccc3N2)O[C@@H]1c1ccc([C@H]2OC3=C(Nc4ccc([N+](=O)[O-])cc4N3)C2=O)cc1`, for which the activity, negative = inhibition was -18.7% [at 11.4 µM].

`O=C(NC(=S)Nc1ccc2c(c1)OCO2)c1ccccc1`: the AC50 is 3.98 µM (active).

For the compound `NCCNC(=O)c1ncsc1-c1cccc(F)c1`, the “activity, negative = inhibition” value was -13.3%. For `Cc1cc(NC(=O)CSc2n[nH]c(-c3cccs3)n2)no1`, the AC50 was 12.6 µM (active).

`CC(=O)N1CCC2(CCCN(Cc3ccccc3)C2)CC1`: the “activity, negative = inhibition” value was -9.6%. In the case of `CN(C)c1ccc2nc3c(C(=O)O)cc(=O)c(O)c-3oc2c1`, the activity, negative = inhibition was -29.4% [at 11.4 µM]. In the case of `CC(C)N1CCC(=NNC(=O)c2ccc(Br)o2)CC1`, the “activity, negative = inhibition” value was -17%. Regarding `COc1ccc(NC(=O)N2CCCC3(CCNCC3)C2)cc1`, the “activity, negative = inhibition” value is -5.11%.

On to `CC(C)CN1CCC2(CC1)CCN(C(=O)c1ccncc1)CC2`, for which the “activity, negative = inhibition” value was 4.6%. Same read-out and setting: the same measure for `CC(C)(C)C(=O)N1CCC(O)(CS(=O)(=O)Cc2ccc(Cl)cc2)CC1`: -1.37%. `O=C(/C=C\C=C/c1ccc2c(c1)OCO2)N1CCCCC1`: the activity, negative = inhibition is -34.7% [at 25.6 µM]. For `Cc1cc2nc3c(=O)[nH]c(=O)nc-3n(CC(O)C(O)C(O)CO)c2cc1C` (centres undefined), the “activity, negative = inhibition” value was -17.3% [at 25.6 µM]. On the same count and under the same terms, the result for `O=C(Nc1ccccc1)N1CC2(CCN(C(=O)c3cnccn3)CC2)C1` reads 9.15%. Still for that read-out and setting: the same measure for `CC(=O)NCCNc1ncncc1-c1ccccc1C(F)(F)F`: -11.4% [at 2.29 µM]; for `COc1ccc(C[N+](C)(C)N)cc1OC`: 13.9% [at 11.4 µM].

Turning to `COc1ccc2[nH]cc(CCNc3ccnc(-c4ccc(C(=O)N(C)C)cc4)n3)c2c1`, the “activity, negative = inhibition” value is -14% [at 2.29 µM]. `COc1ccc(/C=C2\CCCC3C2=NN(C(=O)c2ccco2)C3c2ccc(OC)c(OC)c2)cc1OC` (centres undefined): the AC50 was 11.2 µM (active).

In the case of `O=S1(=O)CCN(c2ccccc2CC(c2c[nH]c3ccccc23)c2c[nH]c3ccccc23)CC1`, the AC50 is 3.16 µM (active). `CCOc1ccc(-n2c(=O)[nH]cc(C(=O)N3CCCc4ccccc43)c2=O)cc1`: the half-maximal activity concentration (AC50) is 12.6 µM (active).

For the compound `Cc1ccc(S(=O)(=O)N(CCCN2CCCC2=O)Cc2cc3c(C)ccc(C)c3[nH]c2=O)cc1`, the half-maximal activity concentration (AC50) was 3.16 µM (active). On to `Cn1c(=O)c2[nH]c(CCS)nc2n(C)c1=O`, for which the activity, negative = inhibition is 10.4% [at 11.4 µM]. On to `CCOc1ccc(NC(=O)c2ccc(OC)cc2)cc1`, for which the “activity, negative = inhibition” value is -18.5%.

`CN1CCCC1CCNC1C2CC3CC(C2)CC1C3` (centres undefined): the “activity, negative = inhibition” value was 29.2%.

On to `O=c1ccc(Oc2nc(N3CCOCC3)nc(N3CCOCC3)n2)n[nH]1`, for which the “activity, negative = inhibition” value is -26.1%. The same measure, in the same setting: the result for `CC(=O)OC[C@@H]1O[C@H](C/C=N\O[C@@H](C)c2cn([C@H](CO)Cc3ccccc3)nn2)C=C[C@@H]1OC(C)=O` reads 8% [at 11.4 µM] and -8.02% [at 11.4 µM]. On the same count and under the same terms, the result for `CN(C)C(=O)c1ccc(-c2cc(NCc3cccnc3)ncn2)cc1` reads 17.1% [at 2.29 µM].

As for `O=C(NCC1CCCO1)C1CCC(=O)N1CCc1ccccc1` (centres undefined), the AC50 entry is “inactive”. For the compound `CCCC[C@@H]1C[C@H]1C(NC(=O)Cc1ccccc1)c1ccc(-c2ccccc2)cc1` (some centres undefined), the “activity, negative = inhibition” value is -22.7%. The same measure, in the same setting: the result for `O=C(NCC1CCCO1)c1ccc(CS(=O)(=O)Cc2ccc(F)cc2)o1` (centres undefined) reads 25.2%. On the same count and under the same terms, the result for `C=CCn1cc(Cl)c(=O)n(CC=C)c1=O` reads -24.2%. `Cc1sc(NC(=O)c2ccco2)c(C(c2cccnc2)N2CCCC2)c1C` (centres undefined): the AC50 was 2.51 µM (active).

For `O=S(=O)(c1ccccc1)N1CCC2(CCCN(c3ccccc3)C2)CC1`, the AC50 was 1.26 µM (active). On the same count and under the same terms, the result for `O=C(Cc1csc(Nc2nc(=S)[nH]c3ccccc23)n1)NCc1cccc(Cl)c1` reads 0.0631 µM (active). Turning to `CC(CO)(CO)Nc1ncnc2ccccc12`, the activity, negative = inhibition was 15.3% [at 11.4 µM].

Consider `Cc1ccc(SCc2[nH]nc3c2C(C(C)C)C(C#N)=C(N)O3)cc1` (centres undefined), for which the AC50 is 7.08 µM (active). In the case of `Clc1ccccc1-c1nc(-c2ccccc2)n[nH]1`, the AC50 is 28.2 µM (active). The same measure, in the same setting: the same measure for `NC(=S)N/N=C/c1ccccc1OCc1cccc(Cl)c1`: 1.58 µM (active). Consider `COc1cccc(CNc2ccc3nc(-c4ccc(N)cc4)c(OC)n3n2)c1`, for which the AC50 result is “inactive”. On the same count and under the same terms, the same measure for `CCc1ccc2c(c1)c(N=NC1=NC(=O)CS1)c(O)n2CC`: 12.6 µM (active). In the case of `COC(=O)[C@@H]1C[C@H]1[C@@H](NC(=O)c1cc(C)nn1C)c1ccccc1`, the “activity, negative = inhibition” value was -53.8%. Still for that read-out and setting: the result for `CC(=O)Nc1ccc2c(c1)OCCO2` reads -11.3%; that for `CC(=O)OC[C@@H]1O[C@@H](O/N=C2/C[C@@H](O)[C@@H](O)[C@@H]3[C@H]4C(=O)N(c5ccc(F)cc5F)C(=O)[C@@H]4CC[C@@H]23)[C@H](OC(C)=O)[C@H](OC(C)=O)[C@@H]1OC(C)=O`, 18.5% [at 11.4 µM]. `CCOc1cc(/C=C2/C(=O)N(c3ccccc3)N=C2C)ccc1OC(=O)c1ccco1`: the AC50 was 0.631 µM (active).
